Screening data as filed in PubChem.
AmpC no deterg – blocks E. coli AmpC beta-lactamase in detergent-free assay. P00811. AmpC nitrocefin hydrolysis, absorbance 480 nm, 0.0001% Triton. Potency, µM (highest dose often 57.1 µM), inactives show top-dose activity change, negative = inhibition, actives largely listed as inhibitors. 330,000 tested, 0.52% active. AID 485341;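 note: plate controls were no compound for no effect and no enzyme for full effect; nearly all actives have a fitted effect of over 20% in size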
Target sequence (P00811 whole entry, looked up): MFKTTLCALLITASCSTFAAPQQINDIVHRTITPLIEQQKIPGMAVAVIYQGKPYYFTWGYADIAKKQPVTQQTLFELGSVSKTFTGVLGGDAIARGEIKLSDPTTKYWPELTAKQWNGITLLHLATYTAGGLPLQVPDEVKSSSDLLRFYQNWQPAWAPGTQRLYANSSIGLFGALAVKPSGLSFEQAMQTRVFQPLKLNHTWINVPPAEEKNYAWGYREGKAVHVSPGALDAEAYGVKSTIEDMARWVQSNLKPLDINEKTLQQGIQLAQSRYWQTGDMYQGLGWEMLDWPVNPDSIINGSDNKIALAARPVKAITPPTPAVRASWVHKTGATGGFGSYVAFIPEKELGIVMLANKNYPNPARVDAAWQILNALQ
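20 mM phosphate pH 7.0 + 0.01% (detergent screen) or 0.0001% Triton X-100; 5.3 nM AmpC reagent; cpd preinc 15 min RT; nitrocefin (800 uM stock) to start; A480 q20 s × 4 min; Activity was normalised to no-enzyme and no-compound control wells.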
HCV inhibitor – blocks hepatitis C virus. Huh7.5.1 HCVcc-Cre infection, luciferase reporter, 44 h. 340,000 tested, 3.4% active. Potency, µM (highest dose often 41.8 µM), for inactives: top-dose activity change, negative = inhibition, most hits filed as inhibitors
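A cell-based infection assay in which seeded cells (1,000 per well) receive test compound after 4 h, are inoculated with HCVcc-Cre at approximately 0.5 moi, and are incubated 44 h before luminescence detection.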
AMA1 RON2 block – AMA1-RON2 (P. falciparum) interaction inhibition | AlphaScreen AMA1-biotinylated RON2 peptide binding | Potency, µM (series often up to 58.2 µM), for inactives: top-dose activity change, negative = inhibition, usual class: inhibitors | 360,000 tested, 0.2% active;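 note: 0% = vehicle wells and -100% = peptide control; nearly all actives have a fitted effect of over 45% in size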
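AMA1 (3D7) with his tag at 25 nM final met compounds first, then biotinylated RON2 peptide at 25 nM; detection used donor plus acceptor beads, 10 µg/mL apiece, read by AlphaScreen after 30 min at room temperature.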
Pf growth 48h – inhibits P. falciparum growth in the first generation, 48 h; Potency, µM (doses to about 28.7 µM), for the others: at the highest dose activity change, negative = inhibition, most hits filed as inhibitors; AID 504832; 310,000 tested, 5.9% active; P. falciparum luciferase growth in erythrocytes, 48 h
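Compounds are pin-transferred into medium, infected erythrocytes (2% hematocrit, 0.1% parasitemia final) are added, and plates sit one parasite generation at 37 C in 5% CO2. Detection reagent is then added and luminescence measured.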
Pf growth 96h – inhibits malaria parasite growth, 96 h. 320,000 tested, 6.9% active. P. falciparum luciferase reporter growth, 96 h. AID 504834. Potency, µM (highest dose often 28.7 µM), inactives show top-dose activity change, negative = inhibition, usual class: inhibitors
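96 h incubation, 37 C, 5% CO2, of luciferase-reporter P. falciparum-infected RBCs (2% hematocrit, 0.05% parasitemia final) with test compounds; endpoint luminescence.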
AmpC detergent – blocks E. coli AmpC beta-lactamase in detergent assay. 370,000 tested, 0.041% active. AmpC hydrolysis of nitrocefin, absorbance 480 nm, 0.01% Triton. P00811. Potency, µM (doses to about 114 µM), without a hit: at the top dose activity change, negative = inhibition, actives largely listed as inhibitors;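 note: 0% = no-compound wells and -100% = no-enzyme wells; nearly all actives have a fitted effect of over 25% in size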
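AmpC (5.3 nM in the dispensed reagent) in 20 mM phosphate pH 7.0 with 0.01% (detergent screen) or 0.0001% Triton X-100 was preincubated with compounds for 15 min at room temperature. Nitrocefin was then added from an 800 uM solution, and hydrolysis was followed at 480 nm.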
* marks the source's active call; other numbers are inactive results. Hits are enriched below; roughly 11% of the tested compounds scored in any of these assays. Calls come from the whole dose curve; as a rule, active = well fitted curve in the direction sought with a large enough effect; inconclusive = small, poorly fitted or top-dose-only effect, or another doubt; inactive = no such curve, though single readings can be large; an effect the other way counts as inactive or inconclusive. Unless noted, % is set by controls: 0 for no effect and ±100 for the full control effect; potency is the fitted concentration of half-maximal effect.

Screening COc1ccc(C(=O)NN=C2CCCC2)cc1 returned AmpC no deterg -14.1%, HCV inhibitor 7.9%, AMA1 RON2 block 65.5%, Pf growth 48h -1.0%, Pf growth 96h 9.28µM* and AmpC detergent inconclusive.
`Cc1ccc(Nc2nnc(SCC(=O)c3ccc(O)cc3O)s2)cc1` gave AmpC no deterg 11.2µM*, HCV inhibitor -1.0%, AMA1 RON2 block 7.9%, Pf growth 48h inconclusive, Pf growth 96h 2.08µM* and AmpC detergent -1.8%.
For CCCC[C@@H](CNC)NC[C@H](NCCCCC1CCCCC1)C(C)C the results were AmpC no deterg 54.1%, HCV inhibitor -55.5%, AMA1 RON2 block 72.1%, Pf growth 48h inconclusive, Pf growth 96h 1.65µM* and AmpC detergent -13.8%.
Cc1ccc(CNC(=O)CCCN2C(=O)c3cccnc3Oc3ccc(Cl)cc32)cc1 was read as AmpC detergent -1.3%.
Screening CC(C)c1ccc2oc(-c3ccc(NC(=O)c4ncn[nH]4)cc3)nc2c1 returned AmpC no deterg -35.5%, HCV inhibitor 8.3%, AMA1 RON2 block -23.0%, Pf growth 48h inconclusive, Pf growth 96h 1.65µM* and AmpC detergent inconclusive.
For COc1cc(/C=N/NC(=S)NC2CC3CCC2C3)ccc1O (stereo unspecified) the results were AmpC no deterg inconclusive, HCV inhibitor inconclusive, AMA1 RON2 block 60.0%, Pf growth 48h 0.0%, Pf growth 96h inconclusive and AmpC detergent -0.8%.
For CCOC(=O)N1CCN(S(=O)(=O)N2CCCC(C(=O)NCc3ccccc3Cl)C2)CC1 (stereo unspecified) the results were AmpC no deterg 55.4%, HCV inhibitor -6.0%, AMA1 RON2 block 10.2%, Pf growth 48h 6.5%, Pf growth 96h 11.7µM* and AmpC detergent -1.1%.
For COc1cc2cc(C(c3nnnn3C(C)(C)C)N3CCc4ccccc43)c(=O)[nH]c2cc1OC (stereo unspecified) the results were AmpC no deterg 152.9%, HCV inhibitor 4.5%, AMA1 RON2 block -18.4%, Pf growth 48h inconclusive, Pf growth 96h inconclusive and AmpC detergent -12.0%.
Screening CCOc1ccc2nc(N(Cc3cccnc3)C(=O)c3ccc4c(c3)OCCO4)sc2c1 returned AmpC detergent -0.9%.
Screening O=C(Nc1ccccc1C(F)(F)F)c1ncoc1-c1ccco1 returned AmpC detergent 10.6%.
O=C(CSc1nccn1-c1cccc(Cl)c1)NO was read as AmpC no deterg -16.3%, HCV inhibitor 1.3%, AMA1 RON2 block 67.0%, Pf growth 48h 0.738µM*, Pf growth 96h inconclusive and AmpC detergent 1.1%.
For CCn1c(=O)c2cc(C(=O)NCCc3ccc(OC)c(OC)c3)sc2c2ccccc21 the results were AmpC detergent -5.1%.
Cn1c2c(c(=O)n(C)c1=O)C(c1ccccc1OC(F)F)C1=C(CCCC1=O)N2 (stereo unspecified) was read as AmpC no deterg -22.7%, HCV inhibitor 2.82µM*, AMA1 RON2 block 5.7%, Pf growth 48h 0.1%, Pf growth 96h 0.0% and AmpC detergent 1.3%.
`CCCCCSc1nc2sc3c(c2c(=O)n1-c1ccc(OC)cc1)CCN(C(C)=O)C3` gave AmpC detergent -2.2%.
For Cc1ccc(C)c(-c2cc(C(=O)NCc3cccs3)c3ccccc3n2)c1 the results were AmpC no deterg -4.8%, HCV inhibitor 12.6µM*, AMA1 RON2 block 3.2%, Pf growth 48h inconclusive, Pf growth 96h inconclusive and AmpC detergent 0.8%.
O=C(Cn1nnc(-c2ccc(S(=O)(=O)N3CCCC3)cc2)n1)Nc1ccccc1-n1cccc1 was read as AmpC no deterg -26.6%, HCV inhibitor 0.2%, AMA1 RON2 block -13.8%, Pf growth 48h 9.28µM*, Pf growth 96h inconclusive and AmpC detergent inconclusive.
`COc1ccc(Nc2nnc(SCC(=O)NC(=O)Nc3ccc4c(c3)OCCO4)s2)cc1` gave AmpC no deterg -33.6%, HCV inhibitor 11.2µM*, AMA1 RON2 block 15.5%, Pf growth 48h 8.3%, Pf growth 96h -14.9% and AmpC detergent -10.8%.
COc1ccc(N(C(=O)c2ccco2)C(C(=O)NC2CCCC2)c2ccc(N(C)C)cc2)cc1 (stereo unspecified) was read as AmpC no deterg 3.8%, HCV inhibitor -8.3%, AMA1 RON2 block -15.5% and AmpC detergent -13.5%.
For COc1ccc(-c2c[n+]3c4n2CCCCC4=C(c2ccc(Br)cc2)C3)cc1 the results were AmpC no deterg -14.6%, HCV inhibitor inconclusive, AMA1 RON2 block 53.1%, Pf growth 48h 3.7µM*, Pf growth 96h 2.08µM* and AmpC detergent 2.5%.
COCCn1c(-c2ccccc2)nc2c(c(=O)c3ccccc3n2C)c1=O was read as AmpC no deterg -18.1%, HCV inhibitor -5.2%, Pf growth 48h inconclusive, Pf growth 96h 14.7µM* and AmpC detergent -2.4%.
CC(C)(C)NC(=O)[C@H]1CN(Cc2cccnc2)CCN1C[C@@H](O)C[C@@H](Cc1ccccc1)C(=O)N[C@H]1c2ccccc2C[C@H]1O was read as Pf growth 48h 10.7µM* and Pf growth 96h -17.1%.
CCOc1ccc(C(=O)c2cn(Cc3ccc(Cl)cc3)c3cc(OC)c(OC)cc3c2=O)cc1 was read as AmpC detergent 6.1%.
Screening COc1ccc(CC(=O)Nc2sc3c(c2C(N)=O)CCCC3)cc1 returned AmpC no deterg -14.6%, HCV inhibitor inconclusive, AMA1 RON2 block 2.4%, Pf growth 96h -6.3% and AmpC detergent -5.4%.
Screening COc1cc2c(cc1OC)C(c1ccc(Br)cc1)CC(=O)N2 (stereo unspecified) returned AmpC no deterg 10.3%, HCV inhibitor -14.6%, AMA1 RON2 block -0.4%, Pf growth 48h 8.3%, Pf growth 96h 5.22µM* and AmpC detergent -8.2%.
For COc1cc(/C=N/NC(=S)Nc2cccc(Cl)c2C)ccc1OCC(=O)N1CC(C)OC(C)C1 (stereo unspecified) the results were AmpC no deterg 182.3%, HCV inhibitor 11.2µM*, AMA1 RON2 block 61.1%, Pf growth 48h 9.28µM*, Pf growth 96h inconclusive and AmpC detergent -0.1%.
Screening CN1CCC(NCCC(c2ccc(F)cc2)c2ccc(Cl)cc2)CC1 (stereo unspecified) returned AmpC no deterg 45.0%, HCV inhibitor 2µM*, AMA1 RON2 block 17.4%, Pf growth 48h 1.65µM*, Pf growth 96h 1.85µM* and AmpC detergent 2.6%.
